Hit rate of the full screen: of about 53,000 sequences, about 3,700 (7%) were called active.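 How the source made its calls: active means gene knockdowns whose robust z-score for IL-1 alpha signal is at least 2 or at most -2, so actives lie on both sides; inactive means the rest.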 The entries come from a sample that favours actives as a whole.
Experiment: Components of the Cytosolic LPS Sensing Pathway: Gene Identification via Genome-wide siRNA Screen;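 further: robust z of the log signal after scaling to non-targeting control siRNA wells of the plate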
Conditions: RAW264.7 macrophages, IL-1a HTRF, actives lie on both sides, screened at 100 nM (by protocol), cells primed 5 h with Pam3CSK4 first
In short: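 RAW264.7; siRNA 100 nM final, RNAiMAX, 48h 37 degrees C; Pam3CSK4 5 h; LipidA + TransIT-TKO 24 h; IL-1a HTRF; CellTiter-Glo viability; robust z vs negative-control median.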
With GCUAAGACUCUUGAAUCAGTT against Zfp280d the z-score was 3.72 (active). With CCUCAGAAAAAGCCUAUAGTT against Kcnj3 the z-score was -2.13 (active). For GGAUGAAGAACUCAGAGUGTT against Slc66a2, the z-score was -1.24 (inactive). For CGAUUCCUUUGUAACGAAATT against Aldh5a1, the z-score was 1.04 (inactive). For GGAGUGAUUCAGUGAAAACTT against Iqcf3, the z-score was -0.289 (inactive). For GGACAGUUAAUGUUUCUGUTT against Clptm1l, the z-score was 0.254 (inactive). In the case of GGUGAGACUAUAAAGAUAATT against Piwil4, the z-score was 0.841 (inactive). With GGAGAGUUACGACGUAUUCTT against Ckb the z-score was 0.23 (inactive). With GCUCACUCUUUCCAACUAUTT against Ubox5 the z-score was 0.465 (inactive). With CCAAAGUCUGUUAAUGGGUTT against 4921517D22Rik the z-score was 0.401 (inactive). In the case of GCCUACACCAGUCCUUUGATT against Baiap2l1, the z-score was 0.509 (inactive). For “CCGAGGUGAUUAGGAUAACTT against Traf3ip1”, the z-score was -0.694 (inactive). With GGGAUCUGGAUGAGGUCAATT against Tcf7l1 the z-score was 3.02 (active). For GGUAUGUCCUCUGGUCAAUTT against Bpifa1, the z-score was 0.282 (inactive). In the case of GGAUAUACAAAGGAACGCATT against Wdr20rt, the z-score was -0.862 (inactive). For GGGAAGAACUGUGAUUAUUTT against Hspd1, the z-score was 0.625 (inactive). For GGUCAGUUGAGAUGUUUUUTT against Pag1, the z-score was 0.346 (inactive). For GGAUCUUCUCUGCCUAUAUTT against Arpc1b, the z-score was -1.42 (inactive). For GCAGACCAGACAGUAUUACTT against Zeb1, the z-score was 1.22 (inactive). With GGAGGACCAAGAGGACAUUTT against Tbl3 the z-score was 0.468 (inactive). In the case of GCCUGAGUUAUGUUUAAAGTT against Pgam5, the z-score was 0.00362 (inactive). In the case of GGAAACCUAUGUCUCAAGATT against Mrps36, the z-score was -0.332 (inactive). For GGUAGAUGAUAAUUUCACUTT against 4930595M18Rik, the z-score was -0.894 (inactive). With GGGCAUGAAAGAAUUCUUATT against D130040H23Rik the z-score was -2.83 (active). In the case of CCAUCAGUUUCAUUAUUGGTT against Fpr-rs6, the z-score was -0.605 (inactive). For GCCUUCCUGAAUUUAAAGATT against Myo5b, the z-score was 1.33 (inactive). For GAAAUAGAGAUGCCUCUCUTT against Olfr1161, the z-score was 2.52 (active). For GCACAAUUUUAUAACUCGGTT against Lrrc49, the z-score was 0.457 (inactive). In the case of CGACUGGAAAAAGAUUGGGTT against Ttf1, the z-score was -0.219 (inactive). In the case of CCUAUGCAUCAGACCUUUGTT against Nedd9, the z-score was 2.7 (active). With GGUUGUGGUCUUUGUUCUGTT against Olfr923 the z-score was -1.11 (inactive). With GGAUACGAUCCAGUGUGCCTT against Lyzl4 the z-score was 1.04 (inactive). With GGGUCUGCCGUCAUCCAUATT against Acp6 the z-score was -0.563 (inactive). For GCUCUGUCUUAAGAGACUATT against Smo, the z-score was 2.39 (active). In the case of CCAUCACUACACGAAAUUGTT against Fgf12, the z-score was 0.176 (inactive). In the case of CCUUGGAAUGCAUAGCCAATT against Sdk1, the z-score was 0.285 (inactive). With GGAUUAGCUCUACAGAAGGTT against Olfr1031 the z-score was 1.67 (inactive). With CCAACAACGGCAUUCACUATT against Ebf3 the z-score was -0.676 (inactive). In the case of GGAUCCUUCGCUUUUAUCGTT against Nox1, the z-score was -0.343 (inactive). In the case of GGAAGACCAAUAGUACUGCTT against Il1rn, the z-score was -0.0282 (inactive). With GGCAGAUCUUCUUUGGAAATT against Ugt2b38 the z-score was 0.757 (inactive). With “GGAUAUGUGUUCAUCCUGUTT against Lrrc18” the z-score was 0.0347 (inactive). In the case of GCCUUAGGAAAUUCUCAAUTT against Rbm12b2, the z-score was 0.334 (inactive). In the case of GGCCCAACAAUACCUGCUGTT against Rgs17, the z-score was -1.5 (inactive). For GGAAGAGCAGGCAUCCAUATT against Ranbp10, the z-score was -0.294 (inactive). With GGGCUAUAUAUAUUUCCACTT against Asns the z-score was 2.75 (active). In the case of GGUCGGCCAAUUACAAUGUTT against Eml4, the z-score was 2.16 (active). For GGUGCAAGUUUUUCAGUCUTT against Castor2, the z-score was 0.411 (inactive). In the case of GGAUCCGAACAUCCUCAGGTT against Hr, the z-score was -2.22 (active). With GGGUCAUUGGUAGCAACGATT against Oas1g the z-score was -2.9 (active). In the case of CGACGACUAGACCUCAUCUTT against Dtx4, the z-score was -0.624 (inactive). For “GGUGUCAGAGGUAUUUUCATT against Bik”, the z-score was -0.0455 (inactive). With GGAGCUACCUCUGGAUACATT against Tmem269 the z-score was 1.28 (inactive). In the case of CCUGAUCAUGUUGAAGGAATT against Ktn1, the z-score was 0.256 (inactive). With GGAUCGCUUAGUCUCAUGATT against Inip the z-score was -0.493 (inactive). For GGAAGAAAAUCUUGAAGCATT against Ddx51, the z-score was -0.232 (inactive). With CCAUGAGACAAGAUUUAGATT against Olfr818 the z-score was -0.751 (inactive). In the case of GGCCAACCUACUUUUCUGGTT against Mgll, the z-score was -1.18 (inactive). In the case of GGAUGCUGACAACAUAUACTT against Plk3, the z-score was -0.726 (inactive). With GGAGAAAUAGAUUCAGUGATT against Cep170 the z-score was -0.839 (inactive). With GGUGCUGUAUUUGAUGUUATT against Nudt6 the z-score was 0.544 (inactive). In the case of GAUUUGAGACCCAGAUCAUTT against Gzmm, the z-score was 2.08 (active). In the case of GGCAAUUCUUAACCUGUCCTT against Tacc1, the z-score was -2.75 (active). In the case of GGAGAGCUUGUUCAAGUGCTT against Zxdc, the z-score was -0.86 (inactive). For GGUAAUAAGUCCCAUUUUCTT against Prpmp5, the z-score was 0.817 (inactive). In the case of GCCAGCAACCCUCUUCGUUTT against Foxo6, the z-score was 0.142 (inactive). In the case of GGAUUCGCCUUUUCUACCGTT against Hoxb2, the z-score was 0.929 (inactive). With CGACCUACUUGGGAUGAUGTT against Pea15b the z-score was 0.683 (inactive). With CCUAGGGCUUUAGCUCUGATT against Msc the z-score was -0.75 (inactive).

From PubChem BioAssay AID1508600 (Functional Genomics Laboratory (NCATS/FGL), 2020)
